Source: PubChem BioAssay (EPA / NIEHS)
The source made the active and inactive calls. The calls were made as follows: active = hit-call score of the fitted dose curve at least 0.9, where 1 is the maximum; inactive = score below 0.9.

Tests used:
Settings in all cases: mRNA level, 48 h; actives raise or lower the signal
[1] = read-out: Apolipoprotein A-V (APOA5) gene, APOA5 (gene 116519); assay: LTEA_HepaRG_APOA5: Life Technologies and Expression Analysis (LTEA) Assay for Apolipoprotein A-V (APOA5) gene using HepaRG (AID 2283474)
Procedure, shortened: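 Readout is APOA5 transcript level by qRT-PCR on Fluidigm dynamic arrays, normalized to three housekeeping genes. HepaRG cultures received chemicals for 48 h at up to 100 uM (half-log steps, 0.5% DMSO), with gain or loss scored relative to DMSO.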

[2] = read-out: Apoptosis regulator Bcl-2 (Homo sapiens) (UniProt P10415); assay: LTEA_HepaRG_BCL2: Life Technologies and Expression Analysis (LTEA) Assay for Bcl-2 gene using HepaRG (AID 2283475)
Procedure, shortened: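 Differentiated HepaRG cells in serum-free induction medium were exposed for 48 h to eight half-log concentrations up to 100 uM in 0.5% DMSO, in duplicate. BCL2 mRNA was quantified by TaqMan qRT-PCR normalised to ACTB, GAPDH and POLR2A, with bidirectional fitting versus DMSO.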

[3] = read-out: Bcl-2 (BID) gene, BID (gene 637); assay: LTEA_HepaRG_BID: Life Technologies and Expression Analysis (LTEA) Assay for Bcl-2 (BID) gene using HepaRG (AID 2283476)
Procedure, shortened: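 Differentiated HepaRG cells in serum-free induction medium were exposed in duplicate for 48 h to eight half-log concentrations up to 100 uM in 0.5% DMSO. BID mRNA was quantified by qRT-PCR, normalized to ACTB, GAPDH and POLR2A.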

Caspase-3 (Homo sapiens) = Caspase-3 (Homo sapiens) (UniProt P42574); assay: LTEA_HepaRG_CASP3: Life Technologies and Expression Analysis (LTEA) Assay for cysteine-aspartic acid protease (CASP3) using HepaRG (AID 2283477)
Caspase-3 (Homo sapiens), sequence (P42574 whole entry, looked up): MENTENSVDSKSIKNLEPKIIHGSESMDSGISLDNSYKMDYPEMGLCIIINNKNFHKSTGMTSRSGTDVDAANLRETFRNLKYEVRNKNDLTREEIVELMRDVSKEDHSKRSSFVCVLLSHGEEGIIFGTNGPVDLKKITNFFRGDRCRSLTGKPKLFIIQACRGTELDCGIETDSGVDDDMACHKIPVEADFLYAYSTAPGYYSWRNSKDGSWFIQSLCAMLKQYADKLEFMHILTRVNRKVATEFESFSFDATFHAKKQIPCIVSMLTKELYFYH
Procedure, shortened: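 Read-out is CASP3 mRNA level by TaqMan qRT-PCR in human HepaRG cells after 48 h chemical exposure. Eight half-log concentrations topping at 100 uM were tested in 0.5% DMSO; gain or loss was fitted relative to DMSO.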

[4] = read-out: Cytochrome P450 (CYP24A1), CYP24A1 (gene 1591); assay: LTEA_HepaRG_CYP24A1: Life Technologies and Expression Analysis (LTEA) Assay for Cytochrome P450 (CYP24A1) using HepaRG (AID 2283478)
Procedure, shortened: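 HepaRG, 48 h chemical exposure, 8-pt half-log CRC from 100 uM, 0.5% DMSO vehicle, duplicates. Endpoint: CYP24A1 mRNA by Fluidigm TaqMan qRT-PCR, normalized ACTB/GAPDH/POLR2A; gain/loss fit vs DMSO.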

[5] = read-out: Cytochrome P450 (CYP1A2), CYP1A2 (gene 1544); assay: LTEA_HepaRG_CYP1A2: Life Technologies and Expression Analysis (LTEA) Assay for Cytochrome P450 (CYP1A2) using HepaRG (AID 2283479)
Procedure, shortened: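 CYP1A2 transcript induction or loss, quantified by Fluidigm qRT-PCR against three housekeeping genes, was fitted bidirectionally against 0.5% DMSO controls. Human HepaRG cells received eight half-log concentrations from 100 uM over 48 h.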

[6] = read-out: cysteine-aspartic acid protease (CASP8), CASP8 (gene 841); assay: LTEA_HepaRG_CASP8: Life Technologies and Expression Analysis (LTEA) Assay for cysteine-aspartic acid protease (CASP8) using HepaRG (AID 2283480)
Procedure, shortened: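 Differentiated HepaRG cells in serum-free induction medium, 48 h exposure, eight-point half-log series from 100 uM in 0.5% DMSO, duplicates. CASP8 mRNA by qRT-PCR, normalized to ACTB, GAPDH, POLR2A; bidirectional fit versus DMSO.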

[7] = read-out: Cytochrome P450 (CYP2B6), CYP2B6 (gene 1555); assay: LTEA_HepaRG_CYP2B6: Life Technologies and Expression Analysis (LTEA) Assay for Cytochrome P450 (CYP2B6) using HepaRG (AID 2283481)
Procedure, shortened: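 HepaRG cells plated 48 h, switched to serum-free induction medium, then dosed 48 h (8 points, half-log from 100 uM, 0.5% DMSO). RNA isolated; CYP2B6 expression measured by qRT-PCR; gain or loss fitted relative to DMSO.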

[8] = read-out: Cytochrome P450 2C19 (Homo sapiens) (UniProt P33261); assay: LTEA_HepaRG_CYP2C19: Life Technologies and Expression Analysis (LTEA) Assay for CYP2C19 using HepaRG (AID 2283482)
Procedure, shortened: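 Transcript levels of CYP2C19 were quantified by qRT-PCR after HepaRG cells were treated for 48 hours with test chemicals up to 100 uM (eight half-log concentrations, 0.5% DMSO vehicle). Gain or loss of signal was fitted relative to DMSO.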

CYP2C8 (gene 1558) = assay: LTEA_HepaRG_CYP2C8: Life Technologies and Expression Analysis (LTEA) Assay for CYP2C8 using HepaRG (AID 2283483)
Procedure, shortened: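 Differentiated HepaRG cells in serum-free induction medium exposed 48 h in duplicate to 8 half-log concentrations from 100 uM in 0.5% DMSO. CYP2C8 mRNA by qRT-PCR normalized to ACTB, GAPDH, POLR2A; bidirectional fit versus DMSO.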

Cytochrome P450 2C19 (Homo sapiens), sequence (P33261 whole entry, looked up): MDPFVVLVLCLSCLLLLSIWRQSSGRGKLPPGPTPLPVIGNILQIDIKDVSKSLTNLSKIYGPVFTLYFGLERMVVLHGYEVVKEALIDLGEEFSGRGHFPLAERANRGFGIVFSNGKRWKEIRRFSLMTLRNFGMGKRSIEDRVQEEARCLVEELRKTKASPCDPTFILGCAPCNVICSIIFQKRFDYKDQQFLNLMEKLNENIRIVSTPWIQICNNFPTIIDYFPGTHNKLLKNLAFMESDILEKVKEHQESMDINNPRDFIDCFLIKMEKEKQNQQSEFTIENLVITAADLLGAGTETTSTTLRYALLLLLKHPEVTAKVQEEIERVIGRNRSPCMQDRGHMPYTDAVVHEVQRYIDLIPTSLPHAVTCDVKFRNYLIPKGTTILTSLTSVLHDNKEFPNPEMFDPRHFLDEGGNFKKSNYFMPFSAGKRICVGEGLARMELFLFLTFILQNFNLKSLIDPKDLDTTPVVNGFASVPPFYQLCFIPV
Apoptosis regulator Bcl-2 (Homo sapiens), sequence (P10415 whole entry, looked up): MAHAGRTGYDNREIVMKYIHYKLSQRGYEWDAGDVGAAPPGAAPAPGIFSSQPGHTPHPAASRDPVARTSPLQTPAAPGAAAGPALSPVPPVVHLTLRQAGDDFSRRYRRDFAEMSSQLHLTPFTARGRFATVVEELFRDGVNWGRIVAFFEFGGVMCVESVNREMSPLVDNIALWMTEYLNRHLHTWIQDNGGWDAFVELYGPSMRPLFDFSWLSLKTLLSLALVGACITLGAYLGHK

Row | SMILES | outcome [1] | outcome [2] | outcome [3] | outcome (Caspase-3 (Homo sapiens)) | outcome [4] | outcome [5] | outcome [6] | outcome [7] | outcome [8] | outcome (CYP2C8 (gene 1558)) | AC50 [5] | AC50 [7] | AC50 [8] | AC50 (CYP2C8 (gene 1558)) | AC50 [1] | AC50 [2]
1 | O=C(c1ccc(O)cc1O)c1ccc(O)cc1O | inactive | inactive | inactive | inactive | inactive | inactive | inactive | inactive | inactive | inactive |  |  |  |  |  | 
2 | CCCCOCCOCCOCc1cc2c(cc1CCC)OCO2 | inactive | inactive | inactive | inactive | inactive |  | inactive |  |  |  | 16.5 µM (active) | 2.28 µM (active) | 5.73 µM (active) | 4.61 µM (active) |  | 
3 | CCN(CC)C(=O)c1cccc(C)c1 | inactive | inactive | inactive | inactive | inactive | inactive | inactive |  |  |  |  | 3.4 µM (active) | 12.9 µM (active) | 9.19 µM (active) |  | 
4 | CCOC(=O)NCCOc1ccc(Oc2ccccc2)cc1 |  |  | inactive | inactive | inactive |  | inactive |  |  |  | 84.5 µM (active) | 81.4 µM (active) | 81.6 µM (active) | 81.1 µM (active) | 85.8 µM (active) | 82.1 µM (active)
5 | Cc1nn(C)c(Oc2ccccc2)c1C=NOCc1ccc(C(=O)OC(C)(C)C)cc1 |  |  | inactive | inactive | inactive |  | inactive |  |  |  | 2.35 µM (active) | 1.68 µM (active) | 29.2 µM (active) | 25.7 µM (active) | 29.9 µM (active) | 7.02 µM (active)
6 | COC(=O)c1ccccc1C(=O)O | inactive | inactive | inactive | inactive | inactive | inactive | inactive | inactive | inactive | inactive |  |  |  |  |  | 
7 | COCCO | inactive | inactive | inactive | inactive | inactive | inactive | inactive | inactive | inactive | inactive |  |  |  |  |  | 
